Here are results for nine compounds from PubChem BioAssay (NCI).

Molecules are shown by their SMILES. This is part of a sample that, as a whole, favours compounds with a hit. Of some 79,000 tested, about 15% had one in any assay. Values without a mark were called inactive. The source made the active and inactive calls. Cut-off read from the data, not from the text of the source: active = growth inhibition above about 70%; inactive = the rest.

A short description of assay [1]: NCI Yeast Anticancer Drug Screen. Data for the rad50 strain (AID 155).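 Note: 0% = growth of vehicle-only cultures of the same strain.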 Particulars: S. cerevisiae rad50 strain growth inhibition, stronger effect = higher value. The method, boiled down: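 Compounds were tested on a yeast strain with an engineered DNA damage repair alteration; the reported value is growth inhibition normalised to vehicle treatment.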
Assay [2] can be described thus: NCI Yeast Anticancer Drug Screen. Data for the mec2-1 strain (AID 157). Particulars: S. cerevisiae mec2-1 strain, stronger effect = higher value. An outline of the steps:
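mec2-1 yeast strain, carrying an alteration in DNA damage repair or cell cycle control, was exposed to compounds; growth inhibition was measured relative to vehicle-treated controls.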

The nature of assay [3]: NCI Yeast Anticancer Drug Screen. Data for the sgs1 mgt1 strain (AID 161).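 Note: 0% = growth of cultures given vehicle only.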 Particulars: S. cerevisiae sgs1 mgt1 strain, stronger effect = higher value. An outline of the steps: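 Compounds are added to genetically altered yeast, and growth is compared with cultures given vehicle alone to give percent inhibition.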
A short description of assay [4]: NCI Yeast Anticancer Drug Screen. Data for the cln2 rad14 strain (AID 165).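 Note: 0% = growth equal to vehicle treated cultures.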 Particulars: S. cerevisiae cln2 rad14 strain, stronger effect = higher value. The method, boiled down: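 Yeast carrying cln2 and rad14 alterations (cell cycle control and DNA damage repair) were exposed to compounds. Growth inhibition was measured against vehicle-treated controls.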
A short description of assay [5]: NCI Yeast Anticancer Drug Screen. Data for the bub3 strain (AID 167). Particulars: S. cerevisiae bub3 mutant strain, stronger effect = higher value. The method, boiled down: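 Growth of a checkpoint-deficient yeast mutant is measured after compound exposure. Values represent inhibition relative to vehicle.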
Assay [6] is described as follows: NCI Yeast Anticancer Drug Screen. Data for the mlh1 rad18 strain (AID 175). Particulars: S. cerevisiae mlh1 rad18 strain growth inhibition, stronger effect = higher value. An outline of the steps: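 Growth inhibition of the yeast strain was measured after compound exposure and expressed relative to vehicle-treated controls. The strain carries defined defects in DNA damage repair.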

Setting [7] is: at 5.0 µM (retest, dose inferred, filed as 0.5).
The mark [8] stands for this setting: at 50.0 µM (retest, dose inferred, filed as 5.0).

On to `Cc1ccc(O)c(C(c2ccc([N+](=O)[O-])cc2)c2cc(C)ccc2O)c1`, for which the growth inhibition in assay [1] (setting [7]) is 68%; in assay [1] (setting [8]), 95% (active); in assay [1] (at 50.0 µM) it was 91.2% (active); in assay [2] (setting [7]) it was 90% (active); in assay [2] (setting [8]) it was 98% (active); in assay [2] (at 50.0 µM), 92.9% (active). Moreover, the growth inhibition in assay [3] (setting [7]) is 51%; in assay [3] (setting [8]) it was 57%; in assay [3] (at 50.0 µM), 39%; in assay [4] (setting [7]), 73% (active); in assay [4] (setting [8]), 53%; in assay [4] (at 50.0 µM) it was 89.7% (active). The growth inhibition was 93% (active) in assay [5] (setting [7]); 52% in assay [5] (setting [8]); 90.9% (active) in assay [5] (at 50.0 µM); 84% (active) in assay [6] (setting [7]); 96% (active) in assay [6] (setting [8]); 91.3% (active) in assay [6] (at 50.0 µM).
Regarding `O=S(=O)(N/N=C/c1ccc(Cl)cc1Cl)c1ccccc1`, the growth inhibition was -20% in assay [1] (setting [7]); -11% in assay [1] (setting [8]); -19.3% in assay [1] (at 50.0 µM); -4% in assay [2] (setting [7]); -11% in assay [2] (setting [8]); -10.3% in assay [2] (at 50.0 µM). For the same compound, the growth inhibition in assay [3] (setting [7]) is 10%; in assay [3] (setting [8]) it was -14%; in assay [3] (at 50.0 µM), -12.4%; in assay [4] (setting [7]) it was -16%; in assay [4] (setting [8]), -15%; in assay [4] (at 50.0 µM), -26.9%. Besides, the growth inhibition is 17% in assay [5] (setting [7]); 22% in assay [5] (setting [8]); -16.6% in assay [5] (at 50.0 µM); 8% in assay [6] (setting [7]); 4% in assay [6] (setting [8]); 14% in assay [6] (at 50.0 µM).
As for `COC(=O)C1CCC(=O)N1C(c1ccc(OC)cc1)c1cc(OC)c(OC)c(OC)c1` (configuration not stated), the growth inhibition in assay [1] (setting [7]) was 27%; in assay [1] (setting [8]), 45%; in assay [1] (at 50.0 µM), -33.5%; in assay [2] (setting [7]), 21%; in assay [2] (setting [8]), 15%; in assay [2] (at 50.0 µM), 8.55%. The growth inhibition in assay [3] (setting [7]) was 32%; in assay [3] (setting [8]), 42%; in assay [3] (at 50.0 µM) it was 1.95%; in assay [4] (setting [7]), 46%; in assay [4] (setting [8]), 40%; in assay [4] (at 50.0 µM), -7.4%. In addition, the growth inhibition in assay [5] (setting [7]) was 43%; in assay [5] (setting [8]), 41%; in assay [5] (at 50.0 µM), -8.55%; in assay [6] (setting [7]), 17%; in assay [6] (setting [8]), 20%; in assay [6] (at 50.0 µM) it was -10.2%.
`COC(=O)C12OCC34C(CC5C(C)C6=CC(=O)OC6=CC5(C)C3C(O)C1O)OC(=O)C(O)C24` (configuration not stated): the growth inhibition in assay [1] (setting [7]) was 26%; in assay [1] (setting [8]), 84% (active); in assay [1] (at 50.0 µM) it was 89.7% (active); in assay [2] (setting [7]) it was 30%; in assay [2] (setting [8]), 82% (active); in assay [2] (at 50.0 µM) it was 91.4% (active). The growth inhibition in assay [3] (setting [7]) was -18%; in assay [3] (setting [8]), 94% (active); in assay [3] (at 50.0 µM), 91% (active); in assay [4] (setting [7]) it was -6%; in assay [4] (setting [8]) it was 96% (active); in assay [4] (at 50.0 µM), 88.1% (active). The growth inhibition was -2% in assay [5] (setting [7]); 95% (active) in assay [5] (setting [8]); 89.3% (active) in assay [5] (at 50.0 µM); 33% in assay [6] (setting [7]); 93% (active) in assay [6] (setting [8]); 81.3% (active) in assay [6] (at 50.0 µM).
`CC1=CC(O)(c2ccc(-c3ccccc3Cl)cc2)OC1=O` (configuration not stated): the growth inhibition in assay [1] (setting [7]) is -8%; in assay [1] (setting [8]), 90% (active); in assay [1] (at 50.0 µM), 90.2% (active); in assay [2] (setting [7]), 0%; in assay [2] (setting [8]), 96% (active); in assay [2] (at 50.0 µM) it was 94.8% (active). For the same compound, the growth inhibition was -1% in assay [3] (setting [7]); 88% (active) in assay [3] (setting [8]); 92.1% (active) in assay [3] (at 50.0 µM); -19% in assay [4] (setting [7]); 87% (active) in assay [4] (setting [8]); 90.9% (active) in assay [4] (at 50.0 µM). Further, the growth inhibition in assay [5] (setting [7]) is -11%; in assay [5] (setting [8]), 95% (active); in assay [5] (at 50.0 µM), 89.3% (active); in assay [6] (setting [7]) it was -9%; in assay [6] (setting [8]) it was 94% (active); in assay [6] (at 50.0 µM) it was 96.3% (active).
In the case of `CC(C)c1ccc(C2C3=C(N=C4SCC(=O)N42)C(=O)c2ccccc23)cc1` (configuration not stated), the growth inhibition is 7% in assay [1] (setting [7]); -6% in assay [1] (setting [8]); 86.7% (active) in assay [1] (at 50.0 µM); -20% in assay [2] (setting [7]); 3% in assay [2] (setting [8]); 68.2% in assay [2] (at 50.0 µM). For the same compound, the growth inhibition in assay [3] (setting [7]) was -6%; in assay [3] (setting [8]) it was 5%; in assay [3] (at 50.0 µM) it was 89.2% (active); in assay [4] (setting [7]), -31%; in assay [4] (setting [8]), 8%; in assay [4] (at 50.0 µM), 83% (active). In addition, the growth inhibition was -41% in assay [5] (setting [7]); 41% in assay [5] (setting [8]); 80.3% (active) in assay [5] (at 50.0 µM); -39% in assay [6] (setting [7]); 2% in assay [6] (setting [8]); 42.2% in assay [6] (at 50.0 µM).
As to `Nc1ncnc2c1c(-c1ccccc1)cn2-c1ccccc1`, the growth inhibition was 38% in assay [1] (setting [7]); 78% (active) in assay [1] (setting [8]); 97.8% (active) in assay [1] (at 50.0 µM); 31% in assay [2] (setting [7]); 58% in assay [2] (setting [8]); 97.3% (active) in assay [2] (at 50.0 µM). Further, the growth inhibition in assay [3] (setting [7]) was 71% (active); in assay [3] (setting [8]) it was 93% (active); in assay [3] (at 50.0 µM), 99% (active); in assay [4] (setting [7]), 20%; in assay [4] (setting [8]), 53%; in assay [4] (at 50.0 µM), 95.2% (active). Moreover, the growth inhibition is 29% in assay [5] (setting [7]); 81% (active) in assay [5] (setting [8]); 95.8% (active) in assay [5] (at 50.0 µM); 27% in assay [6] (setting [7]); 82% (active) in assay [6] (setting [8]); 98.5% (active) in assay [6] (at 50.0 µM).
Consider `CN(C)N=Nc1ccc(-c2ccccc2)cc1`, for which the growth inhibition in assay [1] (setting [7]) was 24%; in assay [1] (setting [8]) it was 95% (active); in assay [1] (at 50.0 µM) it was 87.8% (active); in assay [2] (setting [7]) it was 42%; in assay [2] (setting [8]), 92% (active); in assay [2] (at 50.0 µM) it was 78.3% (active). Also, the growth inhibition was 6% in assay [3] (setting [7]); 60% in assay [3] (setting [8]); 81.8% (active) in assay [3] (at 50.0 µM); 30% in assay [4] (setting [7]); 85% (active) in assay [4] (setting [8]); 74.2% (active) in assay [4] (at 50.0 µM). The growth inhibition is 37% in assay [5] (setting [7]); 64% in assay [5] (setting [8]); 86.5% (active) in assay [5] (at 50.0 µM); 38% in assay [6] (setting [7]); 89% (active) in assay [6] (setting [8]); 84.5% (active) in assay [6] (at 50.0 µM).
Take `C=C1CC[C@@H](Br)C(C)(C)[C@]12CCC(C)(O)C(Cl)C2` (some centres not stated): the growth inhibition in assay [1] (setting [7]) is -3%; in assay [1] (setting [8]), 34%; in assay [1] (at 50.0 µM), 91.7% (active); in assay [2] (setting [7]), 16%; in assay [2] (setting [8]) it was 30%; in assay [2] (at 50.0 µM), 93.5% (active). Besides, the growth inhibition in assay [3] (setting [7]) is 10%; in assay [3] (setting [8]), 44%; in assay [3] (at 50.0 µM), 92.2% (active); in assay [4] (setting [7]) it was 31%; in assay [4] (setting [8]), 44%; in assay [4] (at 50.0 µM), 90.9% (active). The growth inhibition in assay [5] (setting [7]) was 6%; in assay [5] (setting [8]) it was 72% (active); in assay [5] (at 50.0 µM), 92% (active); in assay [6] (setting [7]) it was -25%; in assay [6] (setting [8]) it was 41%; in assay [6] (at 50.0 µM), 91% (active).
